Assay [1] relates to CRL-7250. Briefly: Cytotoxic Profiling of Annotated Libraries Using Quantitative High-Throughput Screening (AID 1296008). Also: potency is read from the fitted curve at half-maximal effect. As to max response: % is scaled to controls: 0 for no effect and ±100 for the full control effect. The following applies: Five cell lines viability, CellTiter-Glo ATP luminescence, 48-72 h; max response: active compounds read low. A digest of the protocol:
(§1)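 Compounds were pin-transferred onto cells and incubated 48 or 72 hr at 37 degree Celsius, 95% humidity. CellTiter-Glo was added, plates sat 10 min at room temperature, then ATP-coupled luminescence was imaged as the viability read-out.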

The next assay deals with HEK293. The assay is described as above. Conditions: Five cell lines viability, CellTiter-Glo ATP luminescence, 48-72 h; max response: active compounds read low. A digest of the protocol: as §1
On the technique in general: Cellular ATP, detected with luciferase, serves as a proxy for viable cell number.

Assay [2] deals with HaCat. The assay is described as above. Conditions: Five cell lines viability, CellTiter-Glo ATP luminescence, 48-72 h; max response: active compounds read low. A digest of the protocol: as §1
In assay [3] the test system is NIH3T3. Described as above. The following applies: Five cell lines viability, CellTiter-Glo ATP luminescence, 48-72 h; max response: active compounds read low. A digest of the protocol:
as §1

The next assay has as its system KB-3-1. Described as above. The following applies: Five cell lines viability, CellTiter-Glo ATP luminescence, 48-72 h; max response: active compounds read low. A digest of the protocol:
as §1

In assay [4] the test system is CRL-7250. Briefly: qHTS assay to identify novel small-molecules to repurpose for Merkel cell carcinoma treatment (AID 1296009). The following applies: MCC and control cell lines, CellTiter-Glo viability, 72 h; at 44.8 µM (top of the series) unless noted. A digest of the protocol:
(§2)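 Luminescence from CellTiter-Glo, read 10 min after addition at room temperature, reported viability following a 72 hr, 37 degree celsius treatment with NPC or MIPE compounds in titration; values normalized to plate controls.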
For orientation: qHTS replaces the single test concentration by a dilution series.

Assay [5] has as its system HACAT. The assay is described as above. Conditions: MCC and control cell lines, CellTiter-Glo viability, 72 h; at 44.8 µM (top of the series) unless noted. A digest of the protocol: as §2
The test system of assay [6] is NIH3T3. The description is as above. Conditions: MCC and control cell lines, CellTiter-Glo viability, 72 h; at 44.8 µM (top of the series) unless noted. A digest of the protocol:
as §2

In the next assay the test system is HEK293T. The description is as above. Conditions: MCC and control cell lines, CellTiter-Glo viability, 72 h; at 44.8 µM (top of the series) unless noted. A digest of the protocol:
as §2

Where “and” joins values, the source holds several entries; their conditions need not be identical. Equal values may be shown once. Inconclusive results are not listed. More than one record can exist for a structure, and the calls need not agree. Unmarked numbers belong to inactive results. Calls of active or inactive are those of the source. Calls follow the shape of the dose curve; as a rule, active = well fitted inhibition curve with a large enough effect; inconclusive = small, poorly fitted or top-dose-only effect; inactive = flat fitted curve, though single readings scatter.
Also: nearly all actives have a fitted effect of over 60% in size.

With `CCOc1ccccc1-n1c(C(C)N2CCN(C(=O)COc3ccc(Cl)cc3)CC2)nc2ccccc2c1=O` (configuration not stated), the Potency in the assay on CRL-7250 [1] was 5.17 µM (active) and 3.71 µM (active); with HEK293 it was 4.11 µM (active) and 2.95 µM (active); in the assay with HaCat [2] it was 18.6 µM (active); with NIH3T3 [3], 1.03 µM (active) and 933 nM (active). The max response in the assay on HaCat [2] was -19.2%.
Turning to `COC(=O)C1(C)CCC(O)C2(C)c3cc(O)c(C(C)C)cc3C(O)C(OC(C)=O)C12` (configuration not stated), the result in the assay with CRL-7250 [1], in the assay with HaCat [2] and with KB-3-1 was inactive. Moreover, the max response in the assay with HEK293 was 3.05%; with NIH3T3 [3] it was 3.45%. Besides, the outcome in the assay on CRL-7250 [4] and with HACAT [5] was “inactive [at 17.4 µM]” throughout.
Take `COC1CC(=O)C23C(=O)NC(CC(C)C)C2C(C)=C(C)C(OO)C3/C=C(\C)CCC(O)C1O` (configuration not stated): the result with CRL-7250 [1], in the assay with HaCat [2], in the assay on KB-3-1 and in the assay with NIH3T3 [3] was inactive. Moreover, in the assay on HEK293, the max response is 3.17%. In addition, the outcome in the assay on CRL-7250 [4], in the assay with HACAT [5] and with NIH3T3 [6] was “inactive [at 17.4 µM]” in each case.
Turning to `OCCCCC#Cc1cncc(OC[C@@H]2CCN2)c1`, the result in the assay with CRL-7250 [1], in the assay with HaCat [2], with NIH3T3 [3], in the assay with CRL-7250 [4], with HACAT [5] and in the assay with NIH3T3 [6] was inactive. Also, the max response is -3.98% in the assay on HEK293 and -3.78% in the assay with KB-3-1.
Regarding `CN(C)CCc1c[nH]c2ccc(CN3CCN(C)S3(=O)=O)cc12`, the max response in the assay on CRL-7250 [1] was 3.29%; with HEK293, -0.516%; in the assay on KB-3-1, -6.8%. In addition, the outcome in the assay on HaCat [2], in the assay on NIH3T3 [3], in the assay on HACAT [5] and in the assay with NIH3T3 [6] was inactive.
On to `COC1=CC(=O)O[C@@H](CCc2ccccc2)C1`, for which the molecule was called inactive in the assay with CRL-7250 [1], in the assay on KB-3-1, in the assay with NIH3T3 [3], in the assay on CRL-7250 [4] and in the assay on NIH3T3 [6]. Moreover, the max response is 0.422% in the assay with HEK293 and 3.86% with HaCat [2].
Take `CN1[C@H]2C[C@H](OC(=O)[C@H](CO)c3ccccc3)C[C@@H]1[C@@H](O)C2`: the figures for the max response with CRL-7250 [1] and in the assay with KB-3-1 were -1.08% and 1.1%, respectively. Besides, the call in the assay on HEK293, with HaCat [2], with NIH3T3 [3], in the assay on HACAT [5], with HEK293T and with NIH3T3 [6] was inactive.
On to `C[C@@]12C[C@@H](c3ccoc3)OC(=O)C1CC[C@]1(C)[C@H]2[C@H]2C=C[C@]1(O)C(=O)O2` (some centres not stated), for which the result with CRL-7250 [1], in the assay with HEK293, with NIH3T3 [3], in the assay on CRL-7250 [4], in the assay with HEK293T and in the assay with NIH3T3 [6] was inactive. In addition, the max response in the assay on HaCat [2] was -0.33%; in the assay with KB-3-1, 3.68%.
With `COC1=CC(=O)O[C@@H](/C=C/c2ccccc2)C1`, the max response with CRL-7250 [1] was -9.99%; with HEK293 it was -8.8%. Besides, the result with HaCat [2], in the assay with KB-3-1, with NIH3T3 [3], with HACAT [5] and in the assay with NIH3T3 [6] was inactive.
For the molecule `CCN1C[C@]2(COC)[C@H](O)C[C@H](OC)[C@]34[C@@H]5C[C@]6(O)[C@H](OC(=O)c7ccccc7)[C@@H]5[C@@](O)([C@H]([C@H](OC)[C@H]23)[C@@H]14)[C@@H](O)[C@@H]6OC`, the outcome in the assay with CRL-7250 [1], in the assay with HEK293, in the assay with NIH3T3 [3], with CRL-7250 [4], in the assay on HEK293T and in the assay with NIH3T3 [6] was inactive. The max response in the assay with HaCat [2] is 1.58%; in the assay on KB-3-1, 2.1%.
Regarding `CC1=CC2/C=C(\C)CCC(O)C3OC(C)(C)OC3CC(=O)OC23C(=O)NC(CC(C)C)C3C1C` (configuration not stated), the max response in the assay on CRL-7250 [1] was 0.49%; in the assay with HEK293 it was 2.48%. The molecule was called inactive with HaCat [2], in the assay on KB-3-1 and in the assay with NIH3T3 [3]. Further, the outcome in the assay with HACAT [5] and in the assay with NIH3T3 [6] was “inactive [at 17.4 µM]” in each case.
Take `C=C(C)[C@H]1O[C@H]2CC[C@@]3(C)[C@@](O)(CC[C@H]4[C@@H]5OC(C)(C)[C@H]6C[C@@H]7C(=C)Cc8c(Cl)cc9[nH]c(c5c9c8[C@@]76O)[C@@]43C)[C@]23O[C@@H]3[C@H]1O`: the max response in the assay with CRL-7250 [1] is -5.7%; with HaCat [2] it was 4.01%; in the assay with NIH3T3 [3], -2.87%. The outcome with HEK293 and in the assay with KB-3-1 was inactive. The outcome in the assay on HEK293T is “inactive [at 17.4 µM]”.
On to `COC1CC(OC2CCC3(C)C(=CCC4C3CCC3(C)C(C(C)OC5OC(COC6OC(CO)C(O)C(O)C6O)C(O)C(O)C5O)CCC43O)C2)OC(C)C1OC1OC(C)C(O)C(OC)C1O` (configuration not stated), for which the max response in the assay on CRL-7250 [1] is -7.32%; in the assay on HEK293 it was -6.75%; in the assay with KB-3-1, 9.26%. For the same molecule, the molecule was called inactive in the assay with HaCat [2] and with NIH3T3 [3]. The outcome with HACAT [5] and with NIH3T3 [6] was “inactive [at 9.27 µM]” throughout.
With `CC(C)C1(OO)C=C2C(=O)CC3C(C)(C(=O)O)CCCC3(C)C2CC1` (configuration not stated), the values for the max response with CRL-7250 [1], in the assay with HEK293 and in the assay on KB-3-1 were -0.339%, 2.31% and 7.41%, respectively. Also, the call with HaCat [2], in the assay with NIH3T3 [3], in the assay with HACAT [5] and with NIH3T3 [6] was inactive.
As for `OC1(c2ccc(Cl)cc2)c2ccccc2C2=NCCN21` (configuration not stated), the call in the assay on CRL-7250 [1], in the assay on NIH3T3 [3], with CRL-7250 [4] and with NIH3T3 [6] was inactive. The max response in the assay with HEK293 is -19.8%; with HaCat [2], 0.153%; in the assay on KB-3-1, 7.32%.

These data come from PubChem BioAssay (NCATS).
